# Rows were chosen to be rich in hits. Some 20% of all compounds tested hit in one or more screens of this group.
# CHX counter = counter-screen hit for Shiga toxin inhibitors, cycloheximide; max response, %; hit rate 12% among 300,000; cell reporter, cycloheximide protein synthesis inhibition counterscreen; in the data active = max response mostly above about 13%, no sharp cut-off; inactive = mostly below about 14%; note: read at 38.3 µM for the half of the compounds with a filed dose; 0% is about no effect
# Shiga inhibitor = Shiga toxin inhibition. Vero cells, Shiga toxin protein synthesis inhibition reporter. inhibition, % at 38.7 µM. hit rate 9.2% among 290,000. AID 2315; in the data active = inhibition mostly above about 28%, no sharp cut-off; inactive = mostly below about 43%; note: 0% is about no effect
# Pf growth 96h = P. falciparum growth inhibition at 96 hours | AID 504834 | hit rate 6.9% among 320,000 | Potency, µM (series often up to 28.7 µM), inactives show at the highest dose activity change, negative = inhibition, most hits filed as inhibitors | P. falciparum luciferase reporter growth, 96 h; note: potency is the fitted concentration of half-maximal effect; % is set by controls: 0 for no effect and ±100 for the full control effect
#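 Compounds incubated with erythrocytes infected by luciferase-expressing P. falciparum (2% hematocrit, 0.05% parasitemia final) for 96 hours, 37 C in 5% CO2. Growth inhibition scored as decreased luciferase luminescence.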
# Pf growth 48h = inhibits P. falciparum growth in the first generation, 48 h; P. falciparum luciferase growth in erythrocytes, 48 h; Potency, µM (series often up to 28.7 µM), for the others: at the highest dose activity change, negative = inhibition, actives largely listed as inhibitors; hit rate 5.9% among 310,000; AID 504832; note: potency is the fitted concentration of half-maximal effect; % is set by controls: 0 for no effect and ±100 for the full control effect
#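 Luciferase-expressing parasites in RBCs, 2% Hct / 0.1% parasitemia final; RPMI 1640 + 0.5% Albumax; 37 C, 5% CO2, one generation; luminescence read-out, lower signal = inhibition.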
# HCMV inh = human cytomegalovirus inhibition; HFF cells, HCMV-luciferase reporter, 72 h; active compounds read low; hit rate 4.5% among 410,000; activity change, negative = inhibition, % at 57.5 µM; in the data active = activity change below about -60%; inconclusive = no clear call, values can overlap the other calls; inactive = above about -39%; note: % is set by controls: 0 for no effect and ±100 for the full control effect
#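 Two-dose cell screen: HFF monolayers treated with compounds and infected with luciferase-expressing HCMV at 1 PFU/cell, 72 h at 37C, then lysed for luciferase measurement.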
# The depositor's hits bear a star; ? = inconclusive; . = no result given; + = active, no number; ! = a repeat was not active; [ ] = another dose, or the depositor's remark. Unless noted, calls come from the whole dose curve; as a rule, active = well fitted inhibition curve with a large enough effect; inconclusive = small, poorly fitted or top-dose-only effect, or another doubt; inactive = no such curve, though single readings can be large or run the other way.
SMILES,CHX counter,Shiga inhibitor,Pf growth 96h,Pf growth 48h,HCMV inh
Cc1ccc(S(=O)(=O)NCc2ccc(N3CCN(C(=O)OC(C)(C)C)CC3)cc2)cc1,1,2,4.1µM*,13µM*,-68*
CCC(C)NC(=O)c1ccc2nc(Cc3ccc(OC)cc3)oc2c1 (centres undefined),7,-25,-11%,?,5
O=C(Nc1ccc(N2CCCCC2)c(Cl)c1)c1ccc(N2CCOCC2)c([N+](=O)[O-])c1,0,-9,?,5.2µM*,-80*
COc1cc(NC(=O)NCc2ccco2)ccc1-c1ccc(NC(=O)NCc2ccco2)cc1OC,.,.,.,.,-67*
Cc1ccsc1C(=O)N/N=C/c1ccc2c(c1)OCO2,42*,78*,413%,414%,233
O=C(NCCN1CCOCC1)c1cc(Cl)ccc1Cl,-2,-15,?,4%,-4
Oc1c(CN2CCOCC2)cc(COCc2ccccc2)c2cccnc12,28*,26,31%,2.6µM*,-95*
CN(Cc1ccccc1)C(=O)c1ncn(C)c1C(=O)N(C)Cc1ccccc1,.,.,45%,63%,-4
COc1ccc(N(C(C)C(=O)Nc2ccc(S(=O)(=O)N3CCCCC3)cc2)S(C)(=O)=O)cc1 (centres undefined),-3,-1,12%,-16%,29
O=C(Nc1ccc2c(c1)OCO2)c1ccc(N2CCCC2)c([N+](=O)[O-])c1,34*,29,?,1%,-17
Cc1nc2nc(NC(=O)c3ccc(Cl)cc3)[nH]n2c(=O)c1Cc1ccccc1,.,.,.,.,-18
CCN(CC)c1ccc(/C=N/NC(=O)OC)c(O)c1,55*,64*,-14%,.,44
O=C(CN1C(=O)S/C(=C\c2ccc(F)cc2)C1=O)NC1C=CS(=O)(=O)C1 (centres undefined),12,-4,?,-15%,?
Cc1cccc(OCC2=N/C(=C\N(C)C)C(=O)O2)c1,22*,41,-3%,-9%,10
COc1ccc(OCc2cccc(C(=O)Nc3cc(C)on3)c2)cc1,91*,+,-72%,44%,113
O=S(=O)(NCCSc1nnnn1-c1ccccc1)c1ccc(F)cc1,.,.,.,.,-61*
CCOc1ccc(NC(=O)CSc2nc3ccsc3c(=O)n2CCCCCC(=O)O)cc1,.,.,.,.,+!
CCOc1ccc(CCNC(=O)c2cccc(N3CCCC3=O)c2)cc1OCC,-2,4,.,.,-79*
O=C(NCc1ccccn1)c1cccn1-c1ncc(C(F)(F)F)cc1Cl,-2,-8,-30%,?,28
CC(C)OC(=O)CC12CN(C)CC(CC(=O)OC(C)C)(CN(C)C1)C2=O,35*,40,?,34%,-8
C/C(=N\N=C(N)N)c1cccc([N+](=O)[O-])c1,-5,-2,?,7%,-29
COc1cccc(OCc2cc(/C=N/Nc3ccc(C(=O)O)cc3)ccc2OC)c1,41*,53*,-8%,9%,9
CCCNc1c(NS(=O)(=O)c2ccc(OC)c(OC)c2)c(=O)oc2ccccc12,-8,-4,?,-6%,.
Cc1cc(C)c[n+](-c2nc3ccccc3nc2C(=C=[N-])C#N)c1,-2,-4,?,-2%,-24
COc1ccccc1N1CCN(S(=O)(=O)c2cc(C(=O)Nc3ccc(Oc4ccccc4)cc3)ccc2F)CC1,.,.,.,.,-67*
SMILES,CHX counter,Shiga inhibitor,Pf growth 96h,Pf growth 48h,HCMV inh
CCn1cc(C(=O)N[C@@H](CCSC)C(=O)NCCOC)c(=O)c2cc3c(cc21)OCO3,-2,2,12µM*,?,39
CC(C)(C)C1CCC(C(=O)Nc2nccs2)CC1 (centres undefined),15,47*,?,10%,-27
COc1ccc(C([O-])=Nc2ccc[n+](-c3nc4ccccc4nc3NS(=O)(=O)c3ccccc3)c2)cc1,-1,11,13µM*,2.6µM*,-13
O=C(OCc1nnc(-c2ccccc2)o1)c1cc([N+](=O)[O-])ccc1Cl,-4,-5,-2%,17%,-13
Cc1ccc(OC(=O)c2cc(-c3ccc4c(c3)OCCO4)on2)cc1C,.,.,.,.,5
COc1cc(/C=C/C(=O)O)cc(S(=O)(=O)N2CCCc3ccccc32)c1OC,12*,13,?,-2%,0
CCc1nc2sc3c(c2c(=O)n1CCO)CCC3,-1,-4,-1%,1%,17
COc1ccc(CN2CC(C(=O)NCCC3=CCCCC3)CC2=O)cc1 (centres undefined),-4,-16,430%,-15%,-31
CCOc1ccc(-n2c(SCc3ccccc3)nc3c([nH]c4ccccc43)c2=O)cc1,.,.,.,.,-25
CC1CCCCN1C(=O)c1cc2nc(-c3ccccc3)cc(-c3ccccc3)n2n1 (centres undefined),-1,-1,?,8.3µM*,-21
CC(=O)n1cc(N(C(=O)CCl)c2ccc(C)cc2)c2ccccc21,22*,4,?,?,-97*
COC(=O)c1c(C)[nH]c(C(=O)CSc2ccc(Cl)cc2)c1C,30*,42,.,147%,21
CC(C)(C)NC(=O)C(=O)N/N=C/c1ccc(Br)cc1,15,13,-8%,-8%,-22
O=C(O)Cc1sc(NCCc2ccccc2)nc1-c1ccc(F)cc1,9,34,-10%,4%,?
COC(=O)/C=C/c1sc2nc(C)cc(C)c2c1N=CN(C)C,9,35,69%,11%,-68*
O=C(NN=C1CCCCCC1)c1cccnc1,31*,84*,15%,8%,8
C/C(=N\N=C(N)N)c1ccc(C)c(C)c1,8,-4,12µM*,9.3µM*,52
C/C(N)=C(/C#N)C(=O)COC(=O)c1cc(-c2ccc(Br)cc2)nc2ccccc12,13*,6,?,4%,8
CC(NC(=O)c1ccc2c(c1)CCN2S(=O)(=O)c1ccc(Cl)cc1)c1ccccc1 (centres undefined),.,.,.,.,-2
CCc1nn2c(=O)c(F)c(N3CCNCC3)nc2s1,.,.,.,.,-105*
CCOc1ccc2ccccc2c1CNCCN1CCOCC1,2,-5,5.2µM*,13µM*,7
Cc1cc2nc(NC3=NCN(CCN4CCOCC4)CN3)nc(C)c2cc1C,-2,-4,?,?,.
COc1ccc(N2CCN(c3ncccn3)CC2)cc1,24*,152*,.,81%,79
Cc1cc(NC(=O)CSc2nnc(-c3ccccc3)o2)no1,-2,39,12µM*,?,15
Cc1cc(Cl)cc(C)c1OCC(=O)N1CCN(c2ncccn2)CC1,.,.,?,?,21
SMILES,CHX counter,Shiga inhibitor,Pf growth 96h,Pf growth 48h,HCMV inh
COc1ccc(Cl)cc1C(=O)CSc1nc(N)cc(N)n1,-1,4,0%,18%,-19
CCC(CO)Oc1cc(NC(=O)c2cccc(Cl)c2)c2ncn(C(C)C)c2c1 (centres undefined),.,.,?,?,15
O=C(C[n+]1ccccc1)Nc1ccccc1[N+](=O)[O-],-1,-6,49%,-7%,21
COc1ccc(-c2nc3n(c2C)Cc2ccccc2-3)cc1,39*,130*,31%,111%,89
CC(=O)Nc1ccc2c(c1)nc(CN1CCCC1)n2C,-1,-13,.,2%,17
CCOC(=O)c1cc(NC(=O)C2CCCO2)cc(C(=O)OCC)c1 (centres undefined),1,-7,23%[5.75 µM],24%,10

# Source: PubChem BioAssay (National Center for Advancing Translational Sciences (NCATS))
